Data as given in PubChem BioAssay AID588689 (Southern Research Specialized Biocontainment Screening …, 2011).
Among all 340,000 compounds or so, about 1,000 (0.29%) were called active. Rule as the data show it: inconclusive = inhibition above about 29% without an active follow-up result; inactive = below that. Not all results are given here. Measured potencies and affinities stand elsewhere.

Target: Genome polyprotein (Dengue virus type 2 (strain 16681-PDK53)) (UniProt P29991)
Test: flavivirus cap methylation enzyme inhibition – biochemical, confirmation dose response, primary screen (AID 588689)
Conditions: Dengue-2 NS5 methyltransferase capping enzyme assay, at 25 µM, stronger effect = higher value
[1] = measured here: pilot screen replicate inhibition

Row | SMILES | inhibition | inhibition [1] [%]
1 | COc1ccc(/C=C(\C#N)C(=O)OCC(=O)N2CC(C)OC(C)C2)cc1 (centres undefined) | -2.3% (inactive) | 
2 | O=C(CCCOc1ccc(Cl)cc1Cl)N/N=C/c1ccccc1 | -4.44% (inactive) | 
3 | CCCCCCCC(=O)N1c2ccccc2NC(=O)C1CC(=O)Nc1ccc(C(=O)O)cc1 (centres undefined) | 8.1% (inactive) | 
4 | Cc1ccccc1NS(=O)(=O)c1ccc(C(=O)N2CCCC(C(F)(F)F)C2)cc1 (centres undefined) | 0.73% (inactive) | 
5 | COc1cc(OC)cc(C(=O)NC2CCSC2=O)c1 (centres undefined) | 2.06% (inactive) | -3.04
6 | CCc1c(C)c2nncn2[nH]c1=O | -3.9% (inactive) | 
7 | CCOc1ccc(NC(=O)CN(C)C(=O)C2CC(=O)N(c3ccc4c(c3)OCCO4)C2)cc1OCC (centres undefined) | 5.04% (inactive) | 
8 | CC(C)Cn1c(SCC(=O)N2CC(=O)Nc3ccccc32)nc2ccccc21 | -0.64% (inactive) | 
9 | CC(=O)OCC1CCCC2=C(C)C(=O)CCC21COC(C)=O (centres undefined) | 3.29% (inactive) | 
10 | Cc1ccccc1NC(=O)NC1(C(=O)N2CCOCC2)CCCCC1 | -3.7% (inactive) | 
11 | COc1ccc(CCn2c(=O)c3cccnc3n(Cc3ccc([N+](=O)[O-])cc3)c2=O)cc1OC | -7.08% (inactive) | 
12 | CCS(=O)(=O)c1ccc(O)c(NC(=O)CCCC(=O)O)c1 | 12.2% (inactive) | 
13 | CCCCCC(=O)Nc1cc(S(=O)(=O)N2CCCCC2)ccc1N1CCCCC1 | -6.48% (inactive) | 
14 | Cc1ccc(N2CC(C(=O)OCc3nc(N)nc(Nc4ccccc4C)n3)CC2=O)cc1 (centres undefined) | 2.96% (inactive) | 
15 | CCCCC/C=C/C1=CC(=O)C[C@H](c2ccc(OC)cc2)C1 | -0.8% (inactive) | 
16 | CC(C)C(NC(=O)C1CCC(C(C)(C)C)CC1)C(=O)NCCc1ccc(S(N)(=O)=O)cc1 (centres undefined) | 9.25% (inactive) | 
17 | O=C(/C=C/c1cccc([N+](=O)[O-])c1)NCCN1C(=O)S/C(=C\c2ccc(F)cc2)C1=O | 5.26% (inactive) | 
18 | O=C(O)c1cccc(CN2C(=O)S/C(=C/c3ccccc3[N+](=O)[O-])C2=O)c1 | 28.5% (inactive) | 
19 | CCCCNC(C(=O)Nc1ccc([N+](=O)[O-])cc1Br)c1ccccc1 (centres undefined) | 1.47% (inactive) | 
20 | COc1ccc(C(=O)N2CCC(C(=O)Nc3ccc4c(c3)OCO4)CC2)cc1 | -4.42% (inactive) | 
21 | O=C(NCc1ccc(F)cc1)C(=O)NCC1OCCN1S(=O)(=O)c1cc(F)ccc1F (centres undefined) | 6.59% (inactive) | 
22 | Cc1ccc([N+](=O)[O-])cc1NC(=O)C(C)NS(=O)(=O)c1ccc(F)cc1 (centres undefined) | 2.19% (inactive) | 

Row | SMILES | inhibition | inhibition [1] [%]
23 | COc1ccc(NC(=O)CCCc2nc3ccccc3c(=O)[nH]2)cc1Cl | 6.22% (inactive) | 
24 | COC(=O)CCC(=O)OC1(C)C(=O)C=C2C=C(C3CC3)N(CCCOC(C)C)C=C2C1=O (centres undefined) | 7.22% (inactive) | 
25 | COC(=O)CCC(=O)OC1(C)C(=O)C2=CN(Cc3ccc(OC)cc3)C(c3ccc(OC)cc3)=CC2=C(Br)C1=O (centres undefined) | 17.2% (inactive) | 
26 | COC(=O)CCC(=O)OC1(C)C(=O)C=C2C=C(C3CC3)N(CC3CC3)C=C2C1=O (centres undefined) | 9.84% (inactive) | 
27 | CCN(CC)CCCN1C=C2C(=O)C(C)(OC(=O)CCC(=O)OC)C(=O)C(Br)=C2C=C1c1ccc(OC)cc1 (centres undefined) | 8.8% (inactive) | 
28 | COC(=O)CCC(=O)OC1(C)C(=O)C=C2C=C(C3CC3)N(Cc3ccc(OC)cc3)C=C2C1=O (centres undefined) | 17.3% (inactive) | 
29 | COC(=O)CCC(=O)OC1(C)C(=O)C=C2C=C(C3CC3)N(C3CCCCC3)C=C2C1=O (centres undefined) | 12.7% (inactive) | 
30 | COC(=O)CCC(=O)OC1(C)C(=O)C2=CN(CCc3c[nH]c4ccccc34)C(c3ccc(OC)cc3)=CC2=C(Br)C1=O (centres undefined) | -2.45% (inactive) | 
31 | COC(=O)CCC(=O)OC1(C)C(=O)C=C2C=C(C3CC3)N(C3CCCC3)C=C2C1=O (centres undefined) | 12.8% (inactive) | 
32 | N#Cc1ccc(CN2CCN(C(=O)CCNS(=O)(=O)c3ccc(F)c(F)c3)CC2)cc1 | -7.08% (inactive) | 
33 | O=C(CSc1ccc2c(c1)OCCO2)NCC1CCCO1 (centres undefined) | -10.5% (inactive) | 
34 | O=c1c(-c2ccccc2)c(O)c2c(n1-c1ccccc1)CCCC2 | -3.21% (inactive) | 
35 | O=C(O)c1ccc(-c2ccco2)n1Cc1ccccc1 | 4.75% (inactive) | 
36 | O=C(CN1CCN(Cc2ccc(F)cc2)CC1)Nc1ccccc1F | 1.36% (inactive) | 
37 | CCN(C(=O)CSc1nc2ccccc2c(=O)n1CCOC)C1CCS(=O)(=O)C1 (centres undefined) | 1.48% (inactive) | 
38 | CC(C)c1cccc(-c2ccc3c(c2)S(=O)(=O)c2cccc(C(=O)NC4CCCC4)c2C3=O)c1 | -4.92% (inactive) | 
39 | O=C1c2ccc(-c3ccc(F)cc3OCc3ccccc3)cc2S(=O)(=O)c2cccc(C(=O)N3CCCC3)c21 | 8% (inactive) | 
40 | CC(C)c1cccc(-c2ccc3c(c2)S(=O)(=O)c2cccc(C(=O)NCc4ccccc4)c2C3=O)c1 | -6.42% (inactive) | 
41 | COc1ccc(NC(=O)c2cccc3c2C(=O)c2ccc(-c4ccc(F)cc4OCc4ccccc4)cc2S3(=O)=O)cc1 | -0.7% (inactive) | 
42 | O=C(OCCN1CCCCC1)c1ccccc1Cl | 7.44% (inactive) | 
43 | CN(CC(=O)Nc1cccc(F)c1)CC(=O)N1CCCCC1 | 6.98% (inactive) | 
44 | COc1ccc(CN2CC(C(=O)NCCC(C)C)CC2=O)cc1 (centres undefined) | 6.67% (inactive) | 

Row | SMILES | inhibition | inhibition [1] [%]
45 | CC(C)(C)C(=O)NCCCc1ccccc1 | -0.68% (inactive) | 
46 | COc1cc(/C=C2/C(=O)NN(c3ccc(Cl)cc3)C2=O)ccc1OC(=O)c1ccco1 | 15.2% (inactive) | 
47 | COc1cc(/C=C2\C(=O)NN(c3ccc(C)cc3)C2=O)cc([N+](=O)[O-])c1O | 17.9% (inactive) | 
48 | COc1cc(/C=C2\C(=O)NN(c3ccccc3)C2=O)cc([N+](=O)[O-])c1O | 26.6% (inactive) | 
49 | COc1cc(/C=C2/C(=O)NN(c3cccc(F)c3)C2=O)ccc1OC(=O)c1ccco1 | 23% (inactive) | 
50 | CCOc1cc(/C=C2\NC(=O)NC2=O)cc([N+](=O)[O-])c1O | 71.9% (inactive) | 
51 | CCOc1cc(/C=C2/C(=O)N(c3ccccc3)N=C2C)ccc1OC(=O)c1ccco1 | 19.1% (inactive) | 
52 | COc1cc(/C=C2\C(=N)N3N=C(S(C)(=O)=O)SC3=NC2=O)ccc1OC(=O)c1ccco1 | -59.7% (inactive) | 
53 | CCOc1cc(/C=C2/NC(=O)NC2=O)cc([N+](=O)[O-])c1O | 22.9% (inactive) | 
54 | Cc1cc(C)c(NC(=O)c2ccc3c(c2)NC(=O)C(C)S3)c(C)c1 (centres undefined) | -0.76% (inactive) | 
55 | O=S(=O)(NCCc1ccc(F)cc1)c1ccc(F)cc1Br | -1.99% (inactive) | -0.92
56 | CCCCCC(=O)NNC1=NCC(Cc2cccc(Cl)c2)S1 (centres undefined) | -9.62% (inactive) | 
57 | CCN(Cc1cnn(C)c1)Cc1nc(Cc2ccccc2Cl)no1 | -2.18% (inactive) | 
58 | CCCCN1C(=O)/C(=C2\SC(N3CCCCC3)=NC2=O)c2ccccc21 | 1.1% (inactive) | 
59 | O=C(NCc1ccccc1)c1cccc(S(=O)(=O)N2CCCCC2)c1 | -8.7% (inactive) | 
60 | COc1ccc(OC)c(/C=N/NC(=O)c2ccncc2)c1 | -7.07% (inactive) | 
61 | CCc1ccccc1N(CC(=O)OC)S(C)(=O)=O | 3.12% (inactive) | 
62 | O=C1OC2(c3ccccc31)c1ccccc1-c1ccccc12 | 8.53% (inactive) | 
63 | Cc1cc(O)ccc1C1(c2ccc(O)cc2C)OC(=O)c2ccccc21 | -9.01% (inactive) | 
64 | O=C1OC(c2ccccc2)(c2ccc(O)cc2)c2ccccc21 (centres undefined) | 0.78% (inactive) | 
65 | O=C1OC(c2ccccc2)(c2ccccc2)c2ccccc21 | -6.99% (inactive) | 
66 | CC1CCCN(C(=O)c2nn(C)c3c2CS(=O)(=O)c2ccccc2-3)C1 (centres undefined) | -6.35% (inactive) | 

Row | SMILES | inhibition | inhibition [1] [%]
67 | COc1ccc(/C=C/C(=O)NC(C)(C)C)cc1S(=O)(=O)N1CCOCC1 | 3.24% (inactive) | 
68 | O=C(Nc1ccc2oc(=O)ccc2c1)c1cc([N+](=O)[O-])ccc1N1CCOCC1 | -4.64% (inactive) | 
69 | Cc1ccc(OC(C)C(=O)N2CC(=O)Nc3ccccc32)cc1 (centres undefined) | 1.78% (inactive) | 
70 | C[C@@H]1CN([C@@H](C)CO)C(=O)Cc2cc(NC(=O)Nc3ccc(F)cc3)ccc2O[C@@H]1CN(C)Cc1ccc(Cl)c(Cl)c1 | -10.3% (inactive) | 
71 | Cc1nc(SCC(=O)NC(C)(C)C)c2c(-c3cccs3)csc2n1 | -9.82% (inactive) | 
72 | COc1ccc(N2CCN(C(c3nnnn3C3CCCC3)C(C)C)CC2)cc1 (centres undefined) | -0.74% (inactive) | 
73 | Cc1ccc(C)n1Cc1ccccc1Cl | -24.6% (inactive) | 
74 | C=CCNC(=O)COc1c(C)ccc(C)c1C | -2.27% (inactive) | 
75 | CCOC(=O)N1CCC(N2C(=O)c3ccc(C(=O)NCCC(C)C)cc3C2=O)CC1 | -0.65% (inactive) | 
76 | O=C(Nc1ccc(C(=O)c2ccc(C(=O)O)c(C(=O)O)c2)cc1)c1ccccc1 | 6.21% (inactive) | 
77 | O=C(O)c1ccc(NC(=O)C(c2ccccc2)c2ccccc2)cc1 | -5.43% (inactive) | 
78 | CC(C)(C)C(=O)NC1=NN(c2c(Cl)cc(Cl)cc2Cl)C(=O)C1 | 6.11% (inactive) | 
79 | NC1=NN(c2c(Cl)cc(Cl)cc2Cl)C(=O)C1 | -5.65% (inactive) | 
80 | CC(C)/C=C/C(=O)N1CCC(N2CCC(C(=O)NCC3CCCO3)CC2)CC1 (centres undefined) | 6.04% (inactive) | 
81 | O=C(NCc1ccccn1)c1cccc(S(=O)(=O)N2CCc3ccccc32)c1 | 5.83% (inactive) | 
82 | Cc1c(NC(=O)c2ccc3c(c2)C(=O)N(Cc2ccco2)C3=O)cccc1C(=O)O | 6.25% (inactive) | 
83 | O=C(Nc1ccc(O)cc1C(=O)O)c1ccc2c(c1)C(=O)N(Cc1ccco1)C2=O | -4.89% (inactive) | 
84 | O=C1CSC(=S)N1/N=C/c1ccc2c(c1)OCCO2 | -7.17% (inactive) | 
85 | Cc1ccc(OCC(=O)NCCNC(=O)c2cnccn2)cc1C | -4.45% (inactive) | 
86 | COc1ccccc1C(NC(C)=O)c1cc(Cl)c2cccnc2c1O (centres undefined) | -1.32% (inactive) | 
87 | Oc1c(C(Nc2ccccn2)c2cccnc2)cc(Cl)c2cccnc12 (centres undefined) | -1.46% (inactive) | 
